This is a sample that favours compounds with a hit; in the whole collection about 2.2% have one here.
M1 antag = human CHRM1 antagonism; P11229; CHO-K1 hM1, Fluo-8 calcium fluorescence, ACh EC80 antagonist; inhibition, % at 3 µM; 360,000 compounds, 1.3% hits; AID 588852;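 active means percent inhibition above its own plate's cutoff, namely the mean of that plate's compound wells plus 3 SD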;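 further: peak over basal fluorescence ratio during 140 s after agonist addition; 0% = ACh EC80 plus DMSO and 100% = DMSO alone without agonist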
M1 ag = agonists of human M1 muscarinic receptor | CHO-K1 hM1, Fluo-8 calcium fluorescence, agonist mode; 0% DMSO, 100% acetylcholine EC100 | activation, % at 3 µM | 360,000 compounds, 0.33% hits | P11229 | AID 588814;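 active means activation above the run's mean compound activation plus 3 SD, cut at about 16% in these data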;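 further: peak over basal fluorescence ratio within a 140 s kinetic read after compound addition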
M4 ag = agonists of human muscarinic M4 receptor (CHRM4). CHO-K1 hM4/Gqi5, Fluo-8 calcium fluorescence; vehicle 0%, full acetylcholine response 100%. P08173. 360,000 compounds, 0.14% hits. AID 624127. activation, % at 3 µM;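 active means activation above the run mean over all test wells plus 3 SD, cut at about 32% in these data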;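 further: peak over basal fluorescence ratio per well then scaled between controls; 0% = DMSO wells and 100% = acetylcholine at EC100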
Target sequence (P08173 whole entry, looked up): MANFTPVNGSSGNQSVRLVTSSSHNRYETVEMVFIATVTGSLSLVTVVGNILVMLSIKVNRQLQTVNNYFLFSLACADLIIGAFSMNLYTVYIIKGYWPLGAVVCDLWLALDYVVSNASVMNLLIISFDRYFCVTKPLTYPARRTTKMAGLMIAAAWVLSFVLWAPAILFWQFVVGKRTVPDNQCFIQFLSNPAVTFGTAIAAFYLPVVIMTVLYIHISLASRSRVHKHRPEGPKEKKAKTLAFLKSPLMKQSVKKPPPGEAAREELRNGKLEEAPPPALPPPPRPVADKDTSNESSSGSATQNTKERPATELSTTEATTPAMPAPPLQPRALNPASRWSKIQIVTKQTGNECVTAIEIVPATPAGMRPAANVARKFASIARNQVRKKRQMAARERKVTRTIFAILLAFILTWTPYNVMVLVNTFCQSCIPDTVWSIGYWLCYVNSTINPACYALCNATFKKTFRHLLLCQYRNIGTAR
M1 PAM = human CHRM1 positive allosteric modulation; P11229; CHO-K1 hM1, Fluo-8 calcium fluorescence, ACh EC20; 0% = ACh EC20, 100% = maximal ACh; activation, % at 3 µM; 360,000 compounds, 0.088% hits; in the data active means activation above about 19%, passing the limit was not always enough
CHRM4 PAM = potentiates acetylcholine response at human M4 receptor; CHO-K1 hM4/Gqi5, Fluo-8 calcium fluorescence, ACh EC20; 0% = ACh EC20, 100% = maximal ACh; activation, % at 3 µM; 360,000 compounds, 0.4% hits; AID 624126;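 active means activation above its plate's cutoff, the mean activation of sample wells plus 3 SD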
M4 antag = antagonists of human muscarinic M4 receptor (CHRM4). P08173. CHO-hM4 cells, ACh EC80, Fluo-8 calcium fluorescence. inhibition, % at 3 µM. 360,000 compounds, 0.73% hits;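 active means inhibition above its plate's cutoff, the mean inhibition of sample wells plus 3 SD, cut at about 27% in these data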;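 further: 0% = acetylcholine EC80 with DMSO and 100% = DMSO without agonist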
* hit, by the source's call; x = no result given.

SMILES | M1 antag | M1 ag | M4 ag | M1 PAM | CHRM4 PAM | M4 antag
Cc1ccc2nc(C(C)(C)C)c(Cc3cccc(Cl)c3)n2c1 | 70* | -8 | -2 | -26 | -15 | 27*
CNC(C)C(=O)NC(C(=O)N1CCCC1C(=O)Nc1ccc2[nH]ccc2c1)C(C)C (stereo not given) | -10 | -3 | 1 | 3 | 5 | -11
CCc1c(C2(O)CCCCC2)[nH]c2ccc(C#N)cc12 | 9 | -6 | 25 | -14 | -13 | -11
Fc1ccccc1C1c2[nH]c3ccccc3c2CCN1CCCn1cccn1 (stereo not given) | 38* | -8 | 1 | -22 | -23 | 15
Cc1cccc(NC(=O)CCC(=O)N/N=C/c2cc([N+](=O)[O-])ccc2O)c1 | -10 | -4 | 1 | 6 | 6 | 2
C/C(=N\NC(N)=S)c1ccc(Cl)s1 | -1 | -4 | 1 | 3 | -1 | 6
CN(C)CCOc1ccc(-c2c(-c3ccccc3)sc3ccccc23)cc1 | 16 | -3 | 4 | 6 | 0 | 28*
CCOc1ccccc1CN1CCN(Cc2ccc(C)o2)C(CCO)C1 (stereo not given) | -3 | -12 | 0 | 3 | 2 | 6
COc1ccc(-c2c[n+]3c4n2CCCCC4=C(c2ccc(Br)cc2)C3)cc1 | 35* | -15 | 1 | -28 | -9 | 5
O=C1CCC(=O)c2ccc3c4c(ccc1c24)CC3 | -9 | -6 | 3 | 2 | 12 | -8
C=CCn1c(SCC(=O)NCCc2ccccc2)nnc1C1CC1 | -1 | -3 | 16 | 2 | -3 | -7
CCOc1ccc(C(C)=O)cc1CN1C(=O)NC(C)(C2CC2)C1=O (stereo not given) | -7 | -6 | 1 | 3 | -2 | -1
O=C(NC1CCCCC1)C(c1ccccc1)N1CCCC1 (stereo not given) | 80* | -6 | 0 | -26 | -17 | 46*
CC(C(=O)N1CCCC1)N1CCN(S(=O)(=O)c2ccc(C(C)(C)C)cc2)CC1 (stereo not given) | 11 | 1 | 1 | -6 | 5 | -14
CCn1c(=O)c([N+](=O)[O-])c(Cl)c2ccccc21 | 22 | -6 | 7 | -8 | -21 | 39*
CN(C)C1=NC[C@H](Cc2ccccc2)N1CCCC1CCCCC1 | 31* | -2 | 20 | -22 | -20 | 10
Cc1ccc(CONC(=O)c2cccc([N+](=O)[O-])c2)cc1 | -6 | -4 | 0 | 5 | 0 | 2
CCOC(=O)c1c(NC(=O)c2cc3n(n2)C(C(F)(F)F)CC(c2ccccc2)N3)sc(C)c1C (stereo not given) | 10 | -2 | 0 | -3 | -10 | 0
COc1ccccc1NC(=O)c1ccc(Cl)c(S(=O)(=O)N2CCCCC2)c1 | -8 | -3 | 6 | 8 | 10 | -11
CCn1cc(C(=O)NCCCN2CC(C)CC(C)C2)c(=O)c2cc(S(=O)(=O)N(C)C3CCCCC3)ccc21 (stereo not given) | 12 | -6 | 0 | -13 | -14 | 33*
CS(=O)(=O)N(CC(=O)Nc1c(F)cccc1F)c1ccc(C23CC4CC(CC(C4)C2)C3)cc1 | 11 | 21* | 1 | 5 | -2 | -4
O=c1c2ccccc2nc(SCc2ccc([N+](=O)[O-])cc2)n1-c1ccccc1 | 12 | -3 | 2 | 23* | 0 | -2
Cc1cc(C)cc(N(CCC(=O)O)S(=O)(=O)c2ccc(Cl)cc2)c1 | -11 | -10 | -1 | 10 | -3 | 36*
CCOC(=O)c1sc(-c2ccc(OC)cc2)cc1N | -2 | 4 | 0 | 8 | -6 | 0
O=C(O)c1ccccc1NC(=O)C1CCN(S(=O)(=O)c2ccc3c(c2)OCCO3)CC1 | -15 | 2 | -2 | 15 | 9 | -1
SMILES | M1 antag | M1 ag | M4 ag | M1 PAM | CHRM4 PAM | M4 antag
C=CCSc1nc2sc3c(c2c(=O)[nH]1)CC(C)(C)OC3 | 9 | -4 | 0 | -3 | -6 | 5
CC1CCC(C(C)C)C(OC(=O)Cn2c(-c3ccc(Cl)cc3)[n+](C)c3ccccc32)C1 (stereo not given) | 42* | -4 | 1 | -19 | -29 | 11
Cc1cccc(CSc2cccc3cccnc23)c1 | 15 | -3 | 0 | 0 | 1 | 12
Nn1c(CN2CCCCC2)nc2ccccc2c1=O | -4 | -8 | 0 | 5 | 3 | -7
CC(NC(=O)COc1ccccc1)C(=O)NCc1ccc(S(N)(=O)=O)cc1 (stereo not given) | -20 | 2 | 0 | 27* | 8 | -12
CC(C)OCCCNc1ncnc2c1[nH]c1ccccc12 | 39* | 2 | 24 | -29 | -12 | 13
COC1=C(Nc2ccccc2)C(=O)C(OC)=C(Nc2ccccc2)C1=O | -23 | 0 | 1 | 12 | 3 | -10
CCCCN1CC(N2CCN(CCO)CC2)CS1(=O)=O (stereo not given) | -1 | 20* | 0 | 17 | 2 | -8
COc1ncccc1C(=O)Nc1c(-c2ccccc2)[nH][nH]c1=O | x | x | 3 | x | 1 | 39*
COC(=O)c1ccc(CNC(=O)COC(=O)CCN2C(=O)C3CC=CCC3C2=O)cc1 (stereo not given) | -6 | -4 | 2 | 6 | 1 | -3
C#CCOCCOCCOCCNc1nc(N2CCN(C(=O)CCCCCCCCCCNC(=O)Cn3cc(CCCCCN)nn3)CC2)nc(N2CCN(C(=O)CCCCCCCCCCNC(=O)Cn3cc(CCCCCN)nn3)CC2)n1 | 39* | -7 | 2 | -35 | -17 | 23
O=C(c1ccc([N+](=O)[O-])cc1)N(Cc1ccc(Cl)cc1)N1C(=O)CCCC1=O | -7 | -5 | 3 | 1 | 3 | 3
O=C(CN1CCOCC1)NCCc1ccccc1 | -13 | -5 | 7 | 8 | 24* | 24
CC(C)(CNC(=O)Cc1ccc(NS(=O)(=O)c2cccc(C(F)(F)F)c2)cc1)N1CCOCC1 | 34* | -6 | 2 | -13 | 1 | 8
